Compounds with a hit are over-represented: about 12% of the library has one in this group of screens.
BAZ2B inh: blocks human BAZ2B; Potency, µM (series often up to 114 µM), actives largely listed as inhibitors; hit rate 4.4% among 360,000; AlphaScreen BAZ2B-H3K14Ac peptide displacement; Q9UIF8; also: nearly all actives have a fitted effect of over 60% in size
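BAZ2B 50 nM plus b-H3(5-23)K14Ac 50 nM, PBS pH 7.4/0.01% Tween-20, 30 min RT; compound added (max 110 uM), 30 min RT; streptavidin donor/Ni-chelate acceptor beads 10 ug/mL final, 20 min dark; AlphaScreen read.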
G9a inh: G9a (human) methyltransferase inhibition; G9a H3K9 monomethylation, AlphaScreen, 2 h; Potency, µM (series often up to 102 µM), actives largely listed as inhibitors; hit rate 8.8% among 350,000; also: nearly all actives have a fitted effect of over 75% in size
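Compounds were preincubated with 20 nM G9a for 15 min, after which biotinylated H3K9 peptide (500 nM) and SAM (20 uM) started a 2 h room-temperature reaction. Monomethylated product was quantified by antibody-based AlphaScreen chemiluminescence.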
Sfp inh: blocks B. subtilis Sfp PPTase activity; Biochemical Sfp PPTase activity, qHTS; AID 1490; Potency, µM, hits mostly inhibitors; Q9F4F7; hit rate 3.5% among 310,000;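 also: the enzyme is Sfp with the accession as filed and its product quenches rhodamine fluorescence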
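Fluorescence-quenching assay: 15 nM Sfp-PPTase preincubated 15 min at room temperature with compound, then 5 uM rhodamine-CoA and 12.5 uM BHQ-2-labelled YbbR peptide added. Fluorescence (ex 525/em 598 nm) read at start and after 30 min; difference gives rate.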
HP1b binding inh: inhibitors of HP1-beta chromodomain binding to methylated histone tails | AlphaScreen HP1-beta / biotin-H3K9me3 peptide binding | Potency, µM (top dose mostly 114 µM), most hits filed as inhibitors | hit rate 0.56% among 390,000 | AID 540317; also: nearly all actives have a fitted effect of over 70% in size
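HP1-beta protein (50 nM final) preincubated 30 min at room temperature with biotinylated H3(1-18)K9me3 peptide (50 nM) in PBS pH 7.4, 0.01% Tween-20, then compound added for 30 min. AlphaScreen streptavidin donor/nickel chelate acceptor beads (10 ug/mL final), 30 min dark, luminescence read.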
JMJD2A Tudor inh: JMJD2A Tudor domain (human) inhibition; O75164; AlphaScreen JMJD2A-Tudor / H3K4me3 peptide binding; Potency, µM (doses to about 114 µM), most hits filed as inhibitors; hit rate 4.4% among 390,000; AID 504339; also: nearly all actives have a fitted effect of over 50% in size
Target sequence (O75164 whole entry, looked up, the tested form may be a part): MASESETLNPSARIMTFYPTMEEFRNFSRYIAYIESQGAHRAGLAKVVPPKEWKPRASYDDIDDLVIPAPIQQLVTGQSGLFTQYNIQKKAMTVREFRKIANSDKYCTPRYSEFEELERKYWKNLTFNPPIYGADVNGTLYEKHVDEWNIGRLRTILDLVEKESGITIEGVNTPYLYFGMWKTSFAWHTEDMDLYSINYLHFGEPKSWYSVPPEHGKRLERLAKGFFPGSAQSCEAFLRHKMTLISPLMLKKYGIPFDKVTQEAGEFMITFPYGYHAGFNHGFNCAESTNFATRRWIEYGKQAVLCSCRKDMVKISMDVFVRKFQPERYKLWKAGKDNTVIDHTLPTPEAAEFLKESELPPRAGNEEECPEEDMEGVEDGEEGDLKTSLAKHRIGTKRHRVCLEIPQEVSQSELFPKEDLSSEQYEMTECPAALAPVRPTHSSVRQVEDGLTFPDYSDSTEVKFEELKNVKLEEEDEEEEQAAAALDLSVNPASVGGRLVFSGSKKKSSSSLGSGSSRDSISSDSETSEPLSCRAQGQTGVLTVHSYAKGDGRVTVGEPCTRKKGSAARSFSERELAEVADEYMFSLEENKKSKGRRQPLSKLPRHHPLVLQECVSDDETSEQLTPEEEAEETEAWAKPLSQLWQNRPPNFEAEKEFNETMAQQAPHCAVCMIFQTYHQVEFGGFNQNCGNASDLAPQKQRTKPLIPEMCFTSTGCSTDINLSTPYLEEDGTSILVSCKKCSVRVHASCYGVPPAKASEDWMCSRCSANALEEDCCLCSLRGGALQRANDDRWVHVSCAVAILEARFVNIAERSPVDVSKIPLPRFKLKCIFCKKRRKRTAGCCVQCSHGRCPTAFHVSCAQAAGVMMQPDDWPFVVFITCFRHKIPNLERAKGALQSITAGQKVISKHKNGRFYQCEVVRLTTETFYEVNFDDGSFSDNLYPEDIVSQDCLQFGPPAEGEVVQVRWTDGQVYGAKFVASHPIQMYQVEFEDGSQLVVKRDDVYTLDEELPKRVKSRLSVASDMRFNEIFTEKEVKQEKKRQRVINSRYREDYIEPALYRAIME
Of the large screens only hits and unclear results are named; the others gave an inactive call. Calls follow the shape of the dose curve; as a rule, active = well fitted curve in the direction sought with a large enough effect; inconclusive = small, poorly fitted or top-dose-only effect, or another doubt; inactive = no such curve, though single readings can be large; an effect the other way counts as inactive or inconclusive.

COc1ccc(NC(=O)c2ccc3c(c2)N(Cc2cccc(Cl)c2)C(=O)c2ccccc2S3(=O)=O)cc1Cl	none (no result: Sfp inh)
CC1=C(C(=O)OCCNC(=O)c2cccnc2)C(c2cccc([N+](=O)[O-])c2)C(C(=O)OCCN(C)C)=C(C)N1 (centres undefined)	none
Nc1nc(Nc2cccc(C(F)(F)F)c2)sc1C(=O)c1ccccc1	none (no result: Sfp inh)
Cc1cc(C)n2c(SCC(=O)NCc3ccc4c(c3)OCO4)nnc2n1	G9a inh 11.2µM, Sfp inh 70.8µM, JMJD2A Tudor inh 79.4µM
COc1ccc(CNCCC(c2ccccc2)c2ccc3c(c2)OCO3)cc1 (centres undefined)	BAZ2B inh inconclusive, G9a inh 20µM, Sfp inh 35.5µM
C(=N\Nc1nn[nH]n1)/c1ccccc1	BAZ2B inh inconclusive, G9a inh 35µM, Sfp inh 45µM, JMJD2A Tudor inh 89µM
CC(C)n1cnnc1SCC(=O)Nc1cccnc1Cl	none (no result: BAZ2B inh, G9a inh, Sfp inh)
CCCCNc1cc(NC2CCCCC2)c2c3c(onc13)-c1ccccc1C2=O	BAZ2B inh 1.8µM, G9a inh 2µM, HP1b binding inh inconclusive, JMJD2A Tudor inh 10µM (no result: Sfp inh)
C#CCOCCOCCOCCNc1nc(N2CCN(C(=O)[C@H]([C@@H](C)CC)n3cc(CCCN=C(N)N)nn3)CC2)nc(N2CCN(C(=O)[C@H](C)n3cc(CCCN=C(N)N)nn3)CC2)n1	BAZ2B inh inconclusive, G9a inh 39.8µM
O=C(O)CSc1c2c(nc3cc(C(=O)Nc4cccc(C(F)(F)F)c4)ccc13)CCC2	BAZ2B inh 71µM, G9a inh 40µM, JMJD2A Tudor inh 79µM
Cc1ccc2cccc(OCC(=O)c3cc(C)n(Cc4ccco4)c3C)c2n1	G9a inh inconclusive, Sfp inh 56.2µM (no result: HP1b binding inh, JMJD2A Tudor inh)
CCN(CC)C(=O)c1cc2sc3ccccc3c2s1	none
COC(=O)CC1C(=O)NCCN1Cc1cn(-c2ccc(C)cc2)nc1-c1cccc(C)c1 (centres undefined)	none
CCOc1ccccc1CNC(=O)CCCN1C(=O)CCn2nc(-c3cccn3C)cc21	BAZ2B inh inconclusive, JMJD2A Tudor inh inconclusive (no result: Sfp inh)
Cc1csc(SCc2ccc(C(=O)O)cc2)n1	G9a inh 45µM
CCCOc1ccc(C(C(=O)OCCN(CC)CC)c2ccccc2)cc1 (centres undefined)	BAZ2B inh 50.1µM, G9a inh 8.91µM
CCOC(=O)Cc1csc(NC(=O)Cc2ccc(Cl)cc2)n1	none
Cc1cc(/C=C2\SC(=O)N(C)C2=O)c(C)n1-c1ccc(O)cc1	BAZ2B inh 50µM, G9a inh 79µM, JMJD2A Tudor inh inconclusive
CC(C)(C)c1ccc(S(=O)(=O)N(CCCN2CCOCC2)Cc2cccs2)cc1	BAZ2B inh 25µM, G9a inh 14µM, Sfp inh 2.2µM, HP1b binding inh 16µM, JMJD2A Tudor inh 22µM
CCCCN(CCCC)C(=O)C1CCN(S(=O)(=O)c2cccc3nsnc23)CC1	G9a inh inconclusive (no result: BAZ2B inh, Sfp inh)
COc1cc(OC)c2ccc(=O)oc2c1C(CC(=O)N1CCN(c2ccccc2)CC1)c1ccc2c(c1)OCO2 (centres undefined)	BAZ2B inh 39.8µM, JMJD2A Tudor inh 39.8µM
Cc1ccn(CC(=O)N/N=C/c2cc([N+](=O)[O-])ccc2O)n1	BAZ2B inh 35µM, JMJD2A Tudor inh 22µM
Cc1cccc(CCN2C(Nc3ccccc3)=NC[C@@H]2CC(C)C)c1	none (no result: Sfp inh)
O=C(CN(Cc1ccc2c(c1)OCO2)C(=O)CSc1nc2ccccc2o1)NC1CCCCC1	Sfp inh 79.4µM
Cc1nnc(SCC(=O)NCc2ccc3c(c2)OCO3)[nH]c1=O	G9a inh 50.1µM, Sfp inh inconclusive
O=C(C1CCCN(S(=O)(=O)c2ccc(Br)s2)C1)N1CCN(c2cccc(Cl)c2)CC1 (centres undefined)	none (no result: Sfp inh)
COc1ccc2cc(C(=O)COC(=O)COc3ccc4c(C)cc(=O)oc4c3)ccc2c1	none
CCOc1ccc(OCCCC(=O)N2CCN(S(=O)(=O)c3ccc(Cl)cc3)CC2)cc1	BAZ2B inh 45µM, G9a inh 2.8µM, HP1b binding inh inconclusive, JMJD2A Tudor inh 18µM (no result: Sfp inh)
O=C(COC(=O)c1ccc(NS(=O)(=O)c2cccs2)cc1O)NCc1ccccc1	none
O=C1/C(=C\c2ccc(O)cc2)SC(=S)N1/N=C/c1ccc(O)cc1	BAZ2B inh inconclusive (no result: G9a inh)
CCn1c(C(=O)NCCCN2CCc3ccccc3C2)cc2sccc21	BAZ2B inh inconclusive, G9a inh inconclusive, JMJD2A Tudor inh inconclusive
O=C1CN(CC(=O)N2CCCCC2)c2ccccc2O1	G9a inh inconclusive
COC(=O)C1=C(SC)N(c2ccc(OC)cc2)C(c2ccccc2)CC1=O (centres undefined)	none
CCOC(=O)CNC(=O)C(=O)c1c(O)[nH]c2ccccc12	JMJD2A Tudor inh 50µM
Cc1[nH]n2c(=O)cc(-c3ccc(Cl)cc3)nc2c1-c1ccccc1	BAZ2B inh 32µM, JMJD2A Tudor inh inconclusive (no result: Sfp inh)
Fc1ccc(-c2ccc(CNCc3ccccn3)o2)cc1	BAZ2B inh 50µM, G9a inh 40µM, JMJD2A Tudor inh 50µM
COc1ccccc1N1CCN(CC(=O)c2ccc(F)cc2)CC1	BAZ2B inh 56µM, Sfp inh 40µM, HP1b binding inh inconclusive, JMJD2A Tudor inh 14µM (no result: G9a inh)
